Several values for one entry are separate records, joined by “and”; a condition that tells them apart may be missing. Equal entries are not always repeated. Inconclusive results are not listed. Activity calls are given as the source filed them. Calls come from the whole dose curve; as a rule, active = well fitted curve in the direction sought with a large enough effect; inconclusive = small, poorly fitted or top-dose-only effect, or another doubt; inactive = no such curve, though single readings can be large; an effect the other way counts as inactive or inconclusive.

Rap guanine nucleotide exchange factor 3 (Homo sapiens), sequence (O95398 whole entry, looked up): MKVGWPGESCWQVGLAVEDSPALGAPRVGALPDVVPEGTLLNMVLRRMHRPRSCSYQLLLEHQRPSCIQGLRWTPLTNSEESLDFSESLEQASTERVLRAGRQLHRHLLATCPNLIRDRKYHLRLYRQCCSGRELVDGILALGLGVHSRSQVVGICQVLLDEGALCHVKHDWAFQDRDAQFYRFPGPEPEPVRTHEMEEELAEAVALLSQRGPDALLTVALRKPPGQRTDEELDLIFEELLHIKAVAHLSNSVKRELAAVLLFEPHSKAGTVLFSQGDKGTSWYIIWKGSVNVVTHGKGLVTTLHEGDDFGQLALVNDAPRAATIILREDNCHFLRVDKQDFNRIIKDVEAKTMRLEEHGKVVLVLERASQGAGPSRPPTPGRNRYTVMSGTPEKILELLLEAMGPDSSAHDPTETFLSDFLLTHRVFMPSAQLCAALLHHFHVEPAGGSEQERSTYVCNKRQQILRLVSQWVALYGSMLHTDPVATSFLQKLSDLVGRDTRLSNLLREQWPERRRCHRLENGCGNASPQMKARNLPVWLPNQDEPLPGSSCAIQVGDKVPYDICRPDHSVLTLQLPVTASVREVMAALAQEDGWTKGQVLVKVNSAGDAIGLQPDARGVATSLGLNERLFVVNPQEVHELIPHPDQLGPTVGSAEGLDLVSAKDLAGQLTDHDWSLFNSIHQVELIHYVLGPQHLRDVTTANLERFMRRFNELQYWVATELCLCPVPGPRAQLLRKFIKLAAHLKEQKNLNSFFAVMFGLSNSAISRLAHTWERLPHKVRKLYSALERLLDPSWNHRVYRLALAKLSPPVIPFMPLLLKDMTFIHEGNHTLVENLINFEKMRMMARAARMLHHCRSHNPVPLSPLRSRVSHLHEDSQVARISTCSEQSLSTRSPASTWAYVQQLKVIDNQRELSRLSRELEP

Test system in the first assay: not listed separately
The assay is described as follows: Primary qHTS for inhibitors of nuclear receptor binding SET domain protein 2 (NSD2) in an isogenic RCH-ACV NSD2 p.E1099K mutant (9B) (AID 1645876). For activity change, negative = viability loss: % is set by controls: 0 for no effect and ±100 for the full control effect. Note: nearly all actives have a fitted effect of over 70% in size. Note: potency is the fitted concentration of half-maximal effect. Particulars: RCH-ACV NSD2 E1099K (9B) viability, CellTiter-Glo, 72 h; series mostly up to 44.9 µM; activity change, negative = viability loss: at the top concentration.
Regarding `CCOC(=O)c1c(N)sc2c1CCN(Cc1ccccc1)C2`, the Potency was 16.8 µM (active).

Take `CC[C@]12CCCN3CCc4c(n(c5ccccc45)C(=O)C1)[C@@H]32`: the Potency was 8.41 µM (active) and 8.17 µM (active). Consider `COc1ccc(CN(CCN(C)C)c2ncccn2)cc1`, for which the “activity change, negative = viability loss” value was -9.2% (inactive). Regarding `O=C1[C@H](CC[C@H](O)c2ccc(F)cc2)[C@@H](c2ccc(O)cc2)N1c1ccc(F)cc1`, the Potency is 23 µM (active). Take `Cc1c[nH]c2ccccc12`: the compound was called inactive. As for `CN(Cc1ccc(C(C)(C)C)cc1)Cc1cccc2ccccc12`, the “activity change, negative = viability loss” value was -10.1% (inactive). As for `CCN[C@@H]1C[C@H](N)[C@@H](OC2OC(CN)=CCC2N)[C@H](O)[C@H]1O[C@H]1OC[C@](C)(O)[C@H](NC)[C@H]1O` (some centres not stated), the outcome was “inactive [at 0.588 µM]”. For the compound `Oc1c(Cl)cc(Cl)c(Cl)c1Cc1c(O)c(Cl)cc(Cl)c1Cl`, the Potency was 5.96 µM (active). Turning to `Cc1cc(NS(=O)(=O)c2ccc(N)cc2)nc(C)n1`, the “activity change, negative = viability loss” value is -12% (inactive).

Test system in a further assay: not listed separately
In words: Primary qHTS for inhibitors of nuclear receptor binding SET domain protein 2 (NSD2) in an RCH-ACV wild type WT cells (2C) (AID 1645877). For activity change, negative = cell killing: % is set by controls: 0 for no effect and ±100 for the full control effect. Note: nearly all actives have a fitted effect of over 70% in size. Note: potency is the fitted concentration of half-maximal effect. Conditions: RCH-ACV (leukaemia line) NSD2 WT (2C) viability, CellTiter-Glo, 72 h; series mostly up to 44.9 µM; activity change, negative = cell killing: at the top concentration. (In qHTS, concentration-response curves come from the screen itself.)
In the case of `CCCCCCCCCCCCOCCOCCOCCOCCOCCOCCOCCOCCOCCO`, the Potency was 11.9 µM (active). With `O=[N+]([O-])c1ccc(/C=N\O)o1`, the “activity change, negative = cell killing” value was -17.7% (inactive). In the case of `CCCCc1cc2ccccc2c(OCCN(C)C)n1`, the Potency was 18.8 µM (active). As to `C=C[C@H]1CN2CC[C@H]1C[C@@H]2[C@@H](O)c1ccnc2ccc(OC)cc12`, the “activity change, negative = cell killing” value is -19.7% (inactive). With `CCNC(=O)/C=C/c1cccc(Br)c1`, the “activity change, negative = cell killing” value is -23.1% (inactive). As to `NS(=O)(=O)Cc1noc2ccccc12`, the “activity change, negative = cell killing” value is -22.7% (inactive). Turning to `CCc1ccc(C(=O)C(C)CN2CCCCC2)cc1` (configuration not stated), the Potency is 23.7 µM (active).

The next assay concerns the target Rap guanine nucleotide exchange factor 3 (Homo sapiens) (UniProt O95398). The assay is described as follows: Confirmatory qHTS for antagonist of cAMP-regulated guanine nucleotide exchange factor 3 (EPAC1) (AID 1645880).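 For activity, negative = inhibition: plate controls were DMSO only for no effect and full effect of the ATA control for full effect.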 Note: nearly all actives have a fitted effect of over 55% in size. Note: potency is the fitted concentration of half-maximal effect. Particulars: EPAC1 Rap1B-BODIPY-GDP exchange, fluorescence; series mostly up to 115 µM; activity, negative = inhibition: at the top concentration. An excerpt:
Assay Provider (PI): Xiaodong Cheng Ph.D. The University of Texas Medical Branch, […], TX MLPCN Grant: NS066510 In multi-cellular eukaryotic organisms, the effects of cAMP are transduced by two ubiquitously-expressed intracellular cAMP receptors, the classic protein kinase A/cAMP-dependent protein kinase (PKA/cAPK) and the more recently discovered exchange protein directly activated by cAMP/cAMP-regulated guanine nucleotide exchange factor (EPAC/cAMP-GEF). Both PKA and EPAC are ubiquitously expressed in all tissues, and an increase in intracellular cAMP levels will lead to the activation of both PKA and EPAC. Therefore, careful dissections of the individual role and relative contribution of EPAC and PKA within the overall cAMP signaling in various model systems are critical for further elucidating the mechanism of cAMP signaling. To date no EPAC-specific antagonists and agonist, as well as isoform-specific agonists have been reported, and developing EPAC-specific pharmacological probes to determine the physiological functions that EPAC play in the overall cAMP-mediated signaling remains a major challenge within the research field. Furthermore, identified regulators of EPAC may lead to new mechanism-based therapeutic strategies specifically targeting the EPAC / cAMP-signaling components as EPAC has been implicated to play important roles in major human pathological conditions such as diabetes, heart disease, and cancer. This qHTS will be used to screen the Molecular Libraries Small Molecule Repository (MLSMR) as a concentration-titration series using the NCGC unique quantitative screening (qHTS) platform to find activators for EPAC1. In addition, this assay will also be used as a counterscreen for the EPAC2 qHTS. This fluorescent based assay is developed and validated for EPAC1 that measures exchange using EPAC effector Rap1 complex with BODIPY-GDP, a GDP analog with a tethered fluorophores. Activators are identified by monitoring the change in fluorescence signal as the exchanged free BODIPY-GDP has a reduced fluorescence compared to Rap1-bound BODIPY-GDP. Increase in signal (activation) is the desired outcome for the EPAC1 agonist while no activity in this assay is desired for the EPAC2 agonist counterscreen. Reference: [1] de Rooij, J., Zwartkruis, F. J., Verheijen, M. H., Cool, R. H., Nijman, S. M., Wittinghofer, A., and Bos, J.L. (1998) Nature 396, 474-477. Kawasaki, H., Springett, G. M., Mochizuki, N., Toki, S., Nakaya, M., Matsuda, M., Housman, D. E., and Graybiel, A. M. (1998) Science 282, 2275-2279.
Briefly, three uL of reagents (100 nM EPAC1, 250 nM RAP1B-BODIPY-GDP, 50 uM GDP) were dispensed into a 1536-well Greiner black solid-bottom medium binding assay plate. Controls and test compounds (23 nL) were transferred to the plate via a Kalypsys pin tool equipped with a 1536-pin array. The plates were centrifuged at 1,000 rpm for 15 seconds followed by 5 minute incubation at room temperature. The assay plates were read at 5 minute intervals for 30 minutes in the ViewLux plate reader using 480nm excitation and 540nm emission filters. The results were normalized to the […] positive control ATA and DMSO.
In the case of `CCc1oc2ccccc2c1C(=O)c1cc(Br)c(O)c(Br)c1`, the Potency was 39.5 µM (active) and 39.8 µM (active). Consider `CC(C)=CCOc1ccc(/C=C/C(=O)c2ccc(OCC=C(C)C)cc2OCC(=O)O)cc1`, for which the Potency is 49.8 µM (active).

For the compound `COc1ccc(C(=O)c2ccccc2)c(O)c1`, the “activity, negative = inhibition” value was -12.9% (inactive). In the case of `CC1(COc2ccc(CC3SC(=O)NC3=O)cc2)CCCCC1` (configuration not stated), the Potency was 49.8 µM (active).

A further assay has the same target. In words: Confirmatory qHTS for agonist of cAMP-regulated guanine nucleotide exchange factor 3 (EPAC1) (AID 1645881).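 Note: EPAC1 catalysed release of BODIPY-GDP from Rap1B seen as fluorescence loss; nearly all actives have a fitted effect of over 75% in size.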 Particulars: EPAC1 Rap1B BODIPY-GDP exchange fluorescence, 100% = cAMP control response; series mostly up to 154 µM; activation: at the top concentration.
As for `Oc1ccc(Cl)cc1Cc1cc(Cl)ccc1O`, the “activation” value is 12.2% (inactive). With `CO[C@H]1C=CO[C@@]2(C)Oc3c(C)c(O)c4c(O)c(c(/C=N/N5CCN(C)CC5)c(O)c4c3C2=O)NC(=O)/C(C)=C\C=C[C@H](C)[C@H](O)[C@@H](C)[C@@H](O)[C@@H](C)[C@H](OC(C)=O)[C@@H]1C`, the “activation” value was 4.23% (inactive). As for `CCc1oc2ccccc2c1C(=O)c1cc(Br)c(O)c(Br)c1`, the compound was called inactive.

For `CC(C)=CCOc1ccc(/C=C/C(=O)c2ccc(OCC=C(C)C)cc2OCC(=O)O)cc1`, the “activation” value is -11.4% (inactive). Same read-out and setting: the same measure for `COc1ccc(C(=O)c2ccccc2)c(O)c1`: 3.89% (inactive); for `CCc1oc2ccccc2c1C(=O)c1cc(I)c(O)c(I)c1`: 10.4% (inactive); for `CC1(COc2ccc(CC3SC(=O)NC3=O)cc2)CCCCC1` (configuration not stated): -22.2% (inactive).

Values taken from PubChem BioAssay (NCATS).
